From article PMC5700166 come the findings set out here.

Test [1] has as its target T1, GST-Nv-NF-kB (Ser allele) (Nematostella vectensis, UniProt A7UNT2 2-411).
T1 sequence: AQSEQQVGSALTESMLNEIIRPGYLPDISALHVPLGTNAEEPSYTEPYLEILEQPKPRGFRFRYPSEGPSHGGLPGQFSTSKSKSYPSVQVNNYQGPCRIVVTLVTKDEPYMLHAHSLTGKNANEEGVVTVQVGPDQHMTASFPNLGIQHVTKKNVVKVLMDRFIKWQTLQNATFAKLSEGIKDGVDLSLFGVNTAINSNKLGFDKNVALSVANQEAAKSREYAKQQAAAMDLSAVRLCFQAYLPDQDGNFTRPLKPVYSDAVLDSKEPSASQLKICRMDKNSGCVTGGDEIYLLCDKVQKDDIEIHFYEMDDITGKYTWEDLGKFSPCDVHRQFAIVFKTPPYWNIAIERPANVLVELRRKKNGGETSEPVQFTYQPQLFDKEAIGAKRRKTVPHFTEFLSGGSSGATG
Kind of test: protein-binding microarray (PBM); PBM: ~300 nM protein, 6 mM HEPES pH 7.8, 80 mM KCl, 0.5 mM EDTA, 0.5 mM EGTA, 6% glycerol, 35 ng/ul poly-dIdC, 1% milk, 1 h, room temperature; Ap Aiptasia and Nv Nematostella (sea anemones) / Co Capsaspora / Aq Amphimedon (sponge) / Dm Drosophila / Hu human; RHD is the Rel homology domain; high values mean tight binding. The note with it: dsDNA, one strand shown.

A further test concerns the target GST-Hu-p50 (Homo sapiens, UniProt P19838 7-356). The description is as above. The note with it: dsDNA, one strand shown.

GST-Hu-p50, sequence (P19838 7-356): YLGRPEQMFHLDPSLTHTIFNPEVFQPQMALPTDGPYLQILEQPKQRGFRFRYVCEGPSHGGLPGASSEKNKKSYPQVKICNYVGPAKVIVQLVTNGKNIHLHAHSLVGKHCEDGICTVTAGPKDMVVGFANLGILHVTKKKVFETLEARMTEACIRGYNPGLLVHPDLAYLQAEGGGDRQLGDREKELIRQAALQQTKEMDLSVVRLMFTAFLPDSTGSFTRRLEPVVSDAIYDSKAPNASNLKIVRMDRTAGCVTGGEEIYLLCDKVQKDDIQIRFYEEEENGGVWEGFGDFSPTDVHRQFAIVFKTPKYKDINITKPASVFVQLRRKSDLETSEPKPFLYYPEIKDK

In the case of “CCGATTAACATCACATATTTCCCTGATGTTAATCGGGTCTTGATTCGCTTGACGCTGCTG”, the binding signal in test [1] was 5.42 z-score; with GST-Hu-p50, 3.71 z-score.
On to “CCGATTAACATCAATTTCCCGCCTGATGTTAATCGGGTCTTGATTCGCTTGACGCTGCTG”, for which the binding signal in test [1] was found to be 4.4 z-score; with GST-Hu-p50, 2.33 z-score.
Take “CCGATTAACATCAAGGGATTTTCTGATGTTAATCGGGTCTTGATTCGCTTGACGCTGCTG”: the binding signal in test [1] came to 5.14 z-score; with GST-Hu-p50 it was 4.49 z-score.
Turning to “CCGATTAACATCAGGGGGGACAATGATGTTAATCGGGTCTTGATTCGCTTGACGCTGCTG”, the binding signal was 4.45 z-score in test [1] and 3.69 z-score with GST-Hu-p50.
With “CCGATTAACATCACGGGGAGTCCTGATGTTAATCGGGTCTTGATTCGCTTGACGCTGCTG”, the binding signal in test [1] came out at 4.29 z-score; with GST-Hu-p50, 3.39 z-score.
Consider “CCGATTAACATCAATGTCGGTGGTGATGTTAATCGGGTCTTGATTCGCTTGACGCTGCTG”, for which the values for the binding signal (in test [1]; in the test with GST-Hu-p50) were 1.08 z-score and 1.95 z-score, respectively.
The matching figures for “CCGATTAACATCAGACCTCCCCCTGATGTTAATCGGGTCTTGATTCGCTTGACGCTGCTG”: 4.4 z-score and 3.87 z-score.
Regarding “CCGATTAACATCAGGGGGCAAGATGATGTTAATCGGGTCTTGATTCGCTTGACGCTGCTG”, the binding signal in test [1] came out at 1.92 z-score; with GST-Hu-p50 it was 2.2 z-score.
“CCGATTAACATCACGGAAACCCCTGATGTTAATCGGGTCTTGATTCGCTTGACGCTGCTG”: the figures for the binding signal (in test [1]; in the test with GST-Hu-p50) were 3.87 z-score and 4.6 z-score, respectively.
For “CCGATTAACATCAGGGGGGTACATGATGTTAATCGGGTCTTGATTCGCTTGACGCTGCTG”, the binding signal in test [1] is 3.54 z-score; with GST-Hu-p50 it was 2.93 z-score.
“CCGATTAACATCACCCTTGCAGGTGATGTTAATCGGGTCTTGATTCGCTTGACGCTGCTG”: the results for the binding signal (in test [1]; with GST-Hu-p50) were 1.12 z-score and 2.18 z-score, respectively.
As for “CCGATTAACATCAGGCTATCCCCTGATGTTAATCGGGTCTTGATTCGCTTGACGCTGCTG”, the binding signal came to 3.73 z-score in test [1] and 3.43 z-score with GST-Hu-p50.
For the sequence “CCGATTAACATCAAGTACTTCCCTGATGTTAATCGGGTCTTGATTCGCTTGACGCTGCTG”, the binding signal in test [1] came to 1.34 z-score; with GST-Hu-p50 it was 1.17 z-score.
On the same counts, the results for “CCGATTAACATCAAAATTCCCGGTGATGTTAATCGGGTCTTGATTCGCTTGACGCTGCTG” are 6.06 z-score and 4.89 z-score.
For the sequence “CCGATTAACATCACGGGAATCCCTGATGTTAATCGGGTCTTGATTCGCTTGACGCTGCTG”, the binding signal is 4.38 z-score in test [1] and 3.99 z-score in the test with GST-Hu-p50.
With “CCGATTAACATCAGGCCCCCCCCTGATGTTAATCGGGTCTTGATTCGCTTGACGCTGCTG”, the binding signal in test [1] is 3.9 z-score; in the test with GST-Hu-p50, 4.51 z-score.
With “CCGATTAACATCAAAAAATGCCCTGATGTTAATCGGGTCTTGATTCGCTTGACGCTGCTG”, the binding signal in test [1] is 1.9 z-score; with GST-Hu-p50, 3.14 z-score.
Turning to “CCGATTAACATCAAGCGTTTCCCTGATGTTAATCGGGTCTTGATTCGCTTGACGCTGCTG”, the binding signal in test [1] is 3.6 z-score; in the test with GST-Hu-p50, 1.47 z-score.
As to “CCGATTAACATCAGGTAACTACCTGATGTTAATCGGGTCTTGATTCGCTTGACGCTGCTG”, the binding signal in test [1] came to 1.88 z-score; with GST-Hu-p50, 1.3 z-score.
Turning to “CCGATTAACATCAGAGTTTCCCATGATGTTAATCGGGTCTTGATTCGCTTGACGCTGCTG”, the results for the binding signal (in test [1]; with GST-Hu-p50) were 3.14 z-score and 2.22 z-score, respectively.
On the same counts, the results for “CCGATTAACATCACAAACTTCCCTGATGTTAATCGGGTCTTGATTCGCTTGACGCTGCTG” are 4.44 z-score and 2.88 z-score.
For “CCGATTAACATCAAATTCCCAGTTGATGTTAATCGGGTCTTGATTCGCTTGACGCTGCTG”, the binding signal was found to be 3.92 z-score in test [1] and 2.85 z-score in the test with GST-Hu-p50.
On the same counts, the results for “CCGATTAACATCAGGGGAAGGGATGATGTTAATCGGGTCTTGATTCGCTTGACGCTGCTG” are 5.77 z-score and 3.4 z-score.
Turning to “CCGATTAACATCAGGGGTTTAACTGATGTTAATCGGGTCTTGATTCGCTTGACGCTGCTG”, the figures for the binding signal (in test [1]; in the test with GST-Hu-p50) were 1.69 z-score and 3.05 z-score, respectively.
In the case of “CCGATTAACATCAGGGGGGGCACTGATGTTAATCGGGTCTTGATTCGCTTGACGCTGCTG”, the binding signal in test [1] was found to be 3.3 z-score; with GST-Hu-p50 it was 3.87 z-score.
As for “CCGATTAACATCAGGGATTTACCTGATGTTAATCGGGTCTTGATTCGCTTGACGCTGCTG”, the binding signal in test [1] was determined as 5.26 z-score; in the test with GST-Hu-p50, 4.74 z-score.
On the same counts, the results for “CCGATTAACATCAGGGAGCCCCCTGATGTTAATCGGGTCTTGATTCGCTTGACGCTGCTG” are 3.69 z-score and 5.27 z-score.
For “CCGATTAACATCAGGACTTTACCTGATGTTAATCGGGTCTTGATTCGCTTGACGCTGCTG”, the binding signal was 2.66 z-score in test [1] and 2.67 z-score with GST-Hu-p50.
As for “CCGATTAACATCACCCAGGGAAATGATGTTAATCGGGTCTTGATTCGCTTGACGCTGCTG”, the binding signal is 1.97 z-score in test [1] and 2.01 z-score with GST-Hu-p50.
The matching figures for “CCGATTAACATCAGGGACCTCCCTGATGTTAATCGGGTCTTGATTCGCTTGACGCTGCTG”: 1.67 z-score and 3.27 z-score.
Regarding “CCGATTAACATCAAAAAAATACCTGATGTTAATCGGGTCTTGATTCGCTTGACGCTGCTG”, the binding signal is 4.89 z-score in test [1] and 3.43 z-score in the test with GST-Hu-p50.
As for “CCGATTAACATCAGAGAAGTCCCTGATGTTAATCGGGTCTTGATTCGCTTGACGCTGCTG”, the binding signal in test [1] turned out to be 5.95 z-score; with GST-Hu-p50, 5.25 z-score.
Consider “CCGATTAACATCACGGGAAACCCTGATGTTAATCGGGTCTTGATTCGCTTGACGCTGCTG”, for which the figures for the binding signal (in test [1]; in the test with GST-Hu-p50) were 3.35 z-score and 2.62 z-score, respectively.
On to “CCGATTAACATCAAACAACCCCCTGATGTTAATCGGGTCTTGATTCGCTTGACGCTGCTG”, for which the binding signal in test [1] is 4.83 z-score; in the test with GST-Hu-p50, 5.05 z-score.
On to “CCGATTAACATCAATATAGTCCCTGATGTTAATCGGGTCTTGATTCGCTTGACGCTGCTG”, for which the figures for the binding signal (in test [1]; with GST-Hu-p50) were 4.68 z-score and 3.8 z-score, respectively.
For the sequence “CCGATTAACATCAAAAAATACCATGATGTTAATCGGGTCTTGATTCGCTTGACGCTGCTG”, the figures for the binding signal (in test [1]; with GST-Hu-p50) were 2.92 z-score and 2.43 z-score, respectively.
